# Columns and labels:
# [1] = test system: Proto-oncogene tyrosine-protein kinase receptor Ret (Homo sapiens), P07949 [Y791F]; settings: at 1 µM
# [2] = target: Macrophage-stimulating protein receptor (Homo sapiens) (UniProt Q04912); settings: at 0.1 µM
# [3] = target: Macrophage-stimulating protein receptor (Homo sapiens) (UniProt Q04912); settings: at 1 µM
# [4] = target: Proto-oncogene tyrosine-protein kinase ROS (Homo sapiens) (UniProt P08922); settings: at 0.1 µM
# [5] = target: Proto-oncogene tyrosine-protein kinase ROS (Homo sapiens) (UniProt P08922); settings: at 1 µM
# [6] = target: Proto-oncogene tyrosine-protein kinase Src (Homo sapiens) (UniProt P12931); settings: at 0.1 µM
# [7] = target: Proto-oncogene tyrosine-protein kinase Src (Homo sapiens) (UniProt P12931); settings: at 1 µM
# [8] = target: Tyrosine-protein kinase Srms (Homo sapiens) (UniProt Q9H3Y6); settings: at 0.1 µM
# Sequence of Tyrosine-protein kinase Srms (Homo sapiens) (Q9H3Y6 whole entry): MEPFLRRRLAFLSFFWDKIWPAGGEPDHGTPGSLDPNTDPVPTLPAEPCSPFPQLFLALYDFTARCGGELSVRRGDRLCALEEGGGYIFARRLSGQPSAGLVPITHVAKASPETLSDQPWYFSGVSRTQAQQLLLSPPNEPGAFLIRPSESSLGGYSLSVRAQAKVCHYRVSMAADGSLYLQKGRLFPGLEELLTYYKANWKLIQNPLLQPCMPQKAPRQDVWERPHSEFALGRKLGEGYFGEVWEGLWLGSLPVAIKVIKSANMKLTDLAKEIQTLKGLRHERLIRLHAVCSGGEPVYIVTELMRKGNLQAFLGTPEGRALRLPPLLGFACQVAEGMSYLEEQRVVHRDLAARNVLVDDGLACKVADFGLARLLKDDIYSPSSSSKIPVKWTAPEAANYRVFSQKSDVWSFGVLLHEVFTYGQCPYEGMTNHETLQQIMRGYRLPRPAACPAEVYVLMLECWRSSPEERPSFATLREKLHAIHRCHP
# [9] = target: Tyrosine-protein kinase Srms (Homo sapiens) (UniProt Q9H3Y6); settings: at 1 µM
# [10] = target: Tyrosine-protein kinase SYK (Homo sapiens) (UniProt P43405); settings: at 0.1 µM
# [11] = target: Tyrosine-protein kinase SYK (Homo sapiens) (UniProt P43405); settings: at 1 µM
# [12] = target: T1, Tyrosine-protein kinase Tec (Homo sapiens) (UniProt P42680); settings: at 0.1 µM
# T1 sequence (whole entry): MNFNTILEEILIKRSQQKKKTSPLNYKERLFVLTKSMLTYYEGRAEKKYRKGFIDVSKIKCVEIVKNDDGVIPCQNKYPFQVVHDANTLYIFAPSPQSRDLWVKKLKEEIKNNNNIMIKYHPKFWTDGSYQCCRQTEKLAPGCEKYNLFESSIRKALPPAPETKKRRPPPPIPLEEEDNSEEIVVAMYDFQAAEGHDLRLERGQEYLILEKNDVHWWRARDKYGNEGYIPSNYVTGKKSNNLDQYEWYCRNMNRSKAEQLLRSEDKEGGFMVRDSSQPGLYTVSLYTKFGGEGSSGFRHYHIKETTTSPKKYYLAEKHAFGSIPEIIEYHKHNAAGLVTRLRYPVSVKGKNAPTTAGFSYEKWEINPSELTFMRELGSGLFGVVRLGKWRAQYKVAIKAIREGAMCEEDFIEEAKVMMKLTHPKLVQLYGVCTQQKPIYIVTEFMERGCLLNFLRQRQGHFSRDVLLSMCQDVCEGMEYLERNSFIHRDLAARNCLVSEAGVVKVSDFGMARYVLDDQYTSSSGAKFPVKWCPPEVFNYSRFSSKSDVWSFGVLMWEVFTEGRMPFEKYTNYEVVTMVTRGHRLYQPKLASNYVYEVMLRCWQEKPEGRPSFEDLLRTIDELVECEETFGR
# [13] = target: T1, Tyrosine-protein kinase Tec (Homo sapiens); settings: at 1 µM
# [14] = target: Angiopoietin-1 receptor (Homo sapiens) (UniProt Q02763); settings: at 0.1 µM
# [15] = target: Angiopoietin-1 receptor (Homo sapiens) (UniProt Q02763); settings: at 1 µM
# [16] = target: T2, Non-receptor tyrosine-protein kinase TNK1 (Homo sapiens) (UniProt Q13470); settings: at 0.1 µM
# T2 sequence (whole entry): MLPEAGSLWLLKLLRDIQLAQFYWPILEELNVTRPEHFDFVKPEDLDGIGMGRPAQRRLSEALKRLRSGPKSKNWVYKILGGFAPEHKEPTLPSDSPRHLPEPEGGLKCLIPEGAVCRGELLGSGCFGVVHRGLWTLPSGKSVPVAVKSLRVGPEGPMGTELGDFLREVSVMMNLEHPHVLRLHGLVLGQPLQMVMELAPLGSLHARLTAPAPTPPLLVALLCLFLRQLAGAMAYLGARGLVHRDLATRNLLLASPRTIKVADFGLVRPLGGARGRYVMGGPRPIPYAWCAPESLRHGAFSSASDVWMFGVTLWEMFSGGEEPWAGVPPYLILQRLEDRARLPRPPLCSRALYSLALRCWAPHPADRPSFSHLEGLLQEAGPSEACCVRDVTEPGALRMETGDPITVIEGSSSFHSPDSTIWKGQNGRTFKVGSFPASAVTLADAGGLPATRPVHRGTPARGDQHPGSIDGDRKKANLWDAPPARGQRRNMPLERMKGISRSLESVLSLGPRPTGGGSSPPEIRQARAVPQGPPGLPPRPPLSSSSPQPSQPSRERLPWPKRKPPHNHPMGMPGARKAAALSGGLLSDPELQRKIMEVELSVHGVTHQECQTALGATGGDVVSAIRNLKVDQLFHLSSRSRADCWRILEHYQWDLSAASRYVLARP
# [17] = target: T2, Non-receptor tyrosine-protein kinase TNK1 (Homo sapiens); settings: at 1 µM
# [18] = target: Activated CDC42 kinase 1 (Homo sapiens) (UniProt Q07912); settings: at 0.1 µM
# Sequence of Activated CDC42 kinase 1 (Homo sapiens) (Q07912 whole entry, looked up): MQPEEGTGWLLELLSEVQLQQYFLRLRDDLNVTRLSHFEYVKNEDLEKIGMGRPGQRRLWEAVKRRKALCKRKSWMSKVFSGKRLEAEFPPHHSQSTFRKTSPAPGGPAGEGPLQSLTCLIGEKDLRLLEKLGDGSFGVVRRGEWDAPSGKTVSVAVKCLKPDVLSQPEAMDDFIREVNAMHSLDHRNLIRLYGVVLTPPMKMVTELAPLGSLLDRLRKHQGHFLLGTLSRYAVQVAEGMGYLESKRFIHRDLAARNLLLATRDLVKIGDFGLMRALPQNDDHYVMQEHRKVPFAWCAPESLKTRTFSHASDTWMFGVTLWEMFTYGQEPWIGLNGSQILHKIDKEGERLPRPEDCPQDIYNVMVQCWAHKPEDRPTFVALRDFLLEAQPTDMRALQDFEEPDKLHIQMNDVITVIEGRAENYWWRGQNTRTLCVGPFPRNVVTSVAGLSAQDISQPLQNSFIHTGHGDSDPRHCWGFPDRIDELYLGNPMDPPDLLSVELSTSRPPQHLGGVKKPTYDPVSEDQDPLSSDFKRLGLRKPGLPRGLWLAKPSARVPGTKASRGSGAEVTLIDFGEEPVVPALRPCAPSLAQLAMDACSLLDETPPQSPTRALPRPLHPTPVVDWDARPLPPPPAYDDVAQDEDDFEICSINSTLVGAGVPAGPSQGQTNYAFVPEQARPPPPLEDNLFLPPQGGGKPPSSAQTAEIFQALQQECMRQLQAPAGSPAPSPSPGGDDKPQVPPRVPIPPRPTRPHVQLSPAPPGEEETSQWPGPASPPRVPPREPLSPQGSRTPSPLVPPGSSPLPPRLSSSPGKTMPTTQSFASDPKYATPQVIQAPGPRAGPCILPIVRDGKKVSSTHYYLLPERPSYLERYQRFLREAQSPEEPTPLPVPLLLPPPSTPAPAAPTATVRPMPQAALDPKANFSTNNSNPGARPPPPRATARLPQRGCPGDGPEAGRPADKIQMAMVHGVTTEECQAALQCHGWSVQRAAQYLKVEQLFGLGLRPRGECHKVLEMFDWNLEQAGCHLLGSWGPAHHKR
# [19] = target: Activated CDC42 kinase 1 (Homo sapiens) (UniProt Q07912); settings: at 1 µM
# [20] = target: High affinity nerve growth factor receptor (Homo sapiens) (UniProt P04629); settings: at 0.1 µM;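 also: each value is a mean of replicate percent inhibition readings against TRKA kinase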
# Sequence of High affinity nerve growth factor receptor (Homo sapiens) (P04629 33-796 limits assumed): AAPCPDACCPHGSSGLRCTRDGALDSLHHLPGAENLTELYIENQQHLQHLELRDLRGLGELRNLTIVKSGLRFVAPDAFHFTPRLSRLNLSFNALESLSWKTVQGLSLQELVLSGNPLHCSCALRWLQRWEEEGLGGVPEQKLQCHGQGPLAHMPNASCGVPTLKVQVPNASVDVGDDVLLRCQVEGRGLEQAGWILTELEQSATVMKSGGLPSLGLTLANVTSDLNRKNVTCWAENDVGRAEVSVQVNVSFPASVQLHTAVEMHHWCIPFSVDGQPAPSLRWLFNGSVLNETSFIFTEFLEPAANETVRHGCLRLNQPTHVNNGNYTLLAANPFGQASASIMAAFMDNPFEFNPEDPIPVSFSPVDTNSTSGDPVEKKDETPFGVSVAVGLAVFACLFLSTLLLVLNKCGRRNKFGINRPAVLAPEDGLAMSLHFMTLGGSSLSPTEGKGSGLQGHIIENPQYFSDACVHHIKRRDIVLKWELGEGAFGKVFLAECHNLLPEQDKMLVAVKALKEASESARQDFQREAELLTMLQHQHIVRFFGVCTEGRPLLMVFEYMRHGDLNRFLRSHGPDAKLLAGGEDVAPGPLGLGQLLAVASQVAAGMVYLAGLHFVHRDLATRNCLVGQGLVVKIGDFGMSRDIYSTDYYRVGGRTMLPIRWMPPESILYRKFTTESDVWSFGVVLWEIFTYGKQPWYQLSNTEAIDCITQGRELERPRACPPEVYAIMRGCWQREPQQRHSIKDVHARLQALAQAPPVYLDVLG
# Sequence of Macrophage-stimulating protein receptor (Homo sapiens) (Q04912 25-304 limits assumed): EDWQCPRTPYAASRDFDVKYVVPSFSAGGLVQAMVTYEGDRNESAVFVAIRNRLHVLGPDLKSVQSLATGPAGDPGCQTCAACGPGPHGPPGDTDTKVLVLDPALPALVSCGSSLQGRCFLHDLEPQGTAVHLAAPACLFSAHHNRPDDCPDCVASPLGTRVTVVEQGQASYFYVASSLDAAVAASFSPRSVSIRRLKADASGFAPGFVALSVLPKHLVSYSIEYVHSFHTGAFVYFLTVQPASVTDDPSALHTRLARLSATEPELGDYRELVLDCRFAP
# Sequence of Macrophage-stimulating protein receptor (Homo sapiens) (Q04912 310-1400 limits assumed): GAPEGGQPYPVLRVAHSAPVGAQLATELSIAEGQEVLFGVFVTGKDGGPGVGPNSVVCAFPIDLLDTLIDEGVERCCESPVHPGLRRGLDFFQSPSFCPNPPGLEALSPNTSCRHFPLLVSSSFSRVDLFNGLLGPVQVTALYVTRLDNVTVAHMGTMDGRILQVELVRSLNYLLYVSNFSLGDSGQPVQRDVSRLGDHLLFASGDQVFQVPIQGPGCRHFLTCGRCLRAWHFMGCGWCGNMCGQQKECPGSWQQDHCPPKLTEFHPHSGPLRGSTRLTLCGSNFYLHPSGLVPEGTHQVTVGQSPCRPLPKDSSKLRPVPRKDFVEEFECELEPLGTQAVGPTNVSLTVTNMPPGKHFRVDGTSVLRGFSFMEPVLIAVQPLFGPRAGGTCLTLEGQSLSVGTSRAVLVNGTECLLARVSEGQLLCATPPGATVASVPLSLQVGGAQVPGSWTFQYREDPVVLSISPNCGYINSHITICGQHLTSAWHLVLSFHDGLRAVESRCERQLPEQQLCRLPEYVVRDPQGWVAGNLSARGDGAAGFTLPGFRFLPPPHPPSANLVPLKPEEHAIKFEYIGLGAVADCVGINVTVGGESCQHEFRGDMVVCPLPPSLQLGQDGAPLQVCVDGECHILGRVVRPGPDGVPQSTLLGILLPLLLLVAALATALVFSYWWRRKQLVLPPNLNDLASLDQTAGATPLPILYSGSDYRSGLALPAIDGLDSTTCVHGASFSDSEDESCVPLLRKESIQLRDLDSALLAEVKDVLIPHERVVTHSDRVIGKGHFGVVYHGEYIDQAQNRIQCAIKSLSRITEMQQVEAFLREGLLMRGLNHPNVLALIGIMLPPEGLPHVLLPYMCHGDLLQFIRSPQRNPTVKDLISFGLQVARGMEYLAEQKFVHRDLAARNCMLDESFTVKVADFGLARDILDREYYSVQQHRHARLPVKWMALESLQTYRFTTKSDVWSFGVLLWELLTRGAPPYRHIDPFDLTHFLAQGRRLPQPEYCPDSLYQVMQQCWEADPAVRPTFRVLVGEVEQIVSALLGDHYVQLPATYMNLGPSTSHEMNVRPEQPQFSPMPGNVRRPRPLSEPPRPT
# Sequence of Proto-oncogene tyrosine-protein kinase receptor Ret (Homo sapiens), P07949 [Y791F] (P07949 whole entry Y791F): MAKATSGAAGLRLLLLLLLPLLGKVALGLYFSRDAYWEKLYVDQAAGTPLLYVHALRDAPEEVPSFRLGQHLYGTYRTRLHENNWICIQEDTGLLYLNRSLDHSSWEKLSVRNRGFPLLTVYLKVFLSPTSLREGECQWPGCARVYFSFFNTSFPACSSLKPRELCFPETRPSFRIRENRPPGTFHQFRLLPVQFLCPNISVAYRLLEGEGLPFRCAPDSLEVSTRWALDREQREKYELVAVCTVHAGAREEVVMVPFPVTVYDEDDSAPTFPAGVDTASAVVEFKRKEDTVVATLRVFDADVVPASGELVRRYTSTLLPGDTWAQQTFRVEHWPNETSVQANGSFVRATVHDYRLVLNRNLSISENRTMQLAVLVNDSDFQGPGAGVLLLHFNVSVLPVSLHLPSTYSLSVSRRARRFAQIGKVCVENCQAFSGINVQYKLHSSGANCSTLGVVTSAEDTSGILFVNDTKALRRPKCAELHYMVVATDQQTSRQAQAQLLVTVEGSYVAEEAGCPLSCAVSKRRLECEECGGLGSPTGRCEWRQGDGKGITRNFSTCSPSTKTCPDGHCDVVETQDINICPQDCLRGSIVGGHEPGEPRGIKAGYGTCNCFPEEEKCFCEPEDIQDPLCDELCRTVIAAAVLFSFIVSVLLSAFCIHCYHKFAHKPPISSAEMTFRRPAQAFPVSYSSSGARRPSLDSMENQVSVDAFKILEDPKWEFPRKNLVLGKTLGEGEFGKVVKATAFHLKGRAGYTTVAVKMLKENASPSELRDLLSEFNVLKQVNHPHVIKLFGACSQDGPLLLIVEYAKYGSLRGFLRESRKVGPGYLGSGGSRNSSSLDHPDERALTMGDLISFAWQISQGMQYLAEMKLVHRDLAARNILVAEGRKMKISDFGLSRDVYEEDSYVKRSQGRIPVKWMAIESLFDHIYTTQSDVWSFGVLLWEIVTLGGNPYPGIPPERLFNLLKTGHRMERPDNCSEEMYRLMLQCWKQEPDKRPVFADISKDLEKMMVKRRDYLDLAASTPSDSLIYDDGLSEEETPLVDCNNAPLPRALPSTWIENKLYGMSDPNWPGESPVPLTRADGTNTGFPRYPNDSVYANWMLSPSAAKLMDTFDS
compound,measurement,setting,value
CCn1c(-c2nonc2N)nc2c(C#CCN)ncc(OCCCN)c21,inhibition,[1],15.8%
same,inhibition,[2],-2.05%
same,inhibition,[3],-3.31%
same,inhibition,[4],3.3%
same,inhibition,[5],4.46%
same,inhibition,[6],-2.04%
same,inhibition,[7],-4.29%
same,inhibition,[8],1.1%
same,inhibition,[9],1.96%
same,inhibition,[10],8.99%
same,inhibition,[11],-0.1%
same,inhibition,[12],-2.6%
same,inhibition,[13],-1.5%
same,inhibition,[14],0.84%
same,inhibition,[15],-0.39%
same,inhibition,[16],2.24%
same,inhibition,[17],10.6%
same,inhibition,[18],-0.12%
same,inhibition,[19],0.81%
same,inhibition,[20],-3.88%
NC(=O)c1sc(-n2cnc3cc(C(F)(F)F)ccc32)cc1OCc1ccccc1Br,inhibition,[1],7.07%
same,inhibition,[2],0.35%
same,inhibition,[3],-1.59%
same,inhibition,[4],4.23%
same,inhibition,[5],5.52%
same,inhibition,[6],3.37%
same,inhibition,[7],2.02%
same,inhibition,[8],0.27%
same,inhibition,[9],0.76%
same,inhibition,[10],0.79%
same,inhibition,[11],1.46%
same,inhibition,[12],1.68%
same,inhibition,[13],3.28%
same,inhibition,[14],2.07%
same,inhibition,[15],3.72%
same,inhibition,[16],1.72%
same,inhibition,[17],5.51%
same,inhibition,[18],0.49%
same,inhibition,[19],1.45%
same,inhibition,[20],-0.62%
COc1cccc(COc2cc(-n3cnc4ccccc43)sc2C(N)=O)c1,inhibition,[1],11.6%
same,inhibition,[2],-1.15%
same,inhibition,[3],1.23%
same,inhibition,[4],1.62%
same,inhibition,[5],3.74%
same,inhibition,[6],-0.77%
same,inhibition,[7],-2.52%
same,inhibition,[8],-2.46%
same,inhibition,[9],-1.46%
same,inhibition,[10],-0.33%
same,inhibition,[11],-4.12%
same,inhibition,[12],-0.82%
same,inhibition,[13],0.59%
same,inhibition,[14],-1.48%
same,inhibition,[15],3.47%
same,inhibition,[16],0.87%
same,inhibition,[17],12.1%
same,inhibition,[18],-0.46%
same,inhibition,[19],0.57%
same,inhibition,[20],-2.49%
Nc1nonc1-c1nc2cnccc2n1C1CCCCC1,inhibition,[1],13.2%
same,inhibition,[2],13.1%
same,inhibition,[3],-1.49%
same,inhibition,[4],5.33%
same,inhibition,[5],35.9%
same,inhibition,[6],1.24%
same,inhibition,[7],-1.17%
same,inhibition,[8],1.53%
same,inhibition,[9],2.59%
same,inhibition,[10],3.45%
same,inhibition,[11],-0.01%
same,inhibition,[12],-0.6%
same,inhibition,[13],1.22%
same,inhibition,[14],1.78%
same,inhibition,[15],3.18%
same,inhibition,[16],-1.33%
same,inhibition,[17],20.8%
same,inhibition,[18],-1.67%
same,inhibition,[19],-1.55%
same,inhibition,[20],-1.55%
NS(=O)(=O)c1ccc(N/C=C2\C(=O)Nc3ccc4ncsc4c32)cc1,inhibition,[1],69%
same,inhibition,[2],7.83%
same,inhibition,[3],39.2%
same,inhibition,[4],6.11%
same,inhibition,[5],17%
same,inhibition,[6],12.2%
same,inhibition,[7],42.9%
same,inhibition,[8],-3.95%
same,inhibition,[9],-1.72%
same,inhibition,[10],-2.47%
same,inhibition,[11],-8.48%
same,inhibition,[12],1.96%
same,inhibition,[13],10.6%
same,inhibition,[14],0.38%
same,inhibition,[15],10.4%
same,inhibition,[16],6.89%
same,inhibition,[17],37.8%
same,inhibition,[18],0.75%
same,inhibition,[19],1.83%
same,inhibition,[20],9.04%
Fc1ccc(-c2ncn(C3CCNCC3)c2-c2ccnc(Oc3ccccc3)n2)cc1,inhibition,[1],4.13%
same,inhibition,[3],-0.69%
same,inhibition,[4],2.25%
same,inhibition,[5],4.83%
same,inhibition,[6],1.52%
same,inhibition,[7],2.45%
same,inhibition,[8],-0.96%
same,inhibition,[9],-0.16%
same,inhibition,[10],2.45%
same,inhibition,[11],0.47%
same,inhibition,[12],-3.67%
same,inhibition,[13],-1.69%
same,inhibition,[14],-0.49%
same,inhibition,[15],1.7%
same,inhibition,[16],0.27%
same,inhibition,[17],1.01%
same,inhibition,[18],-0.4%
same,inhibition,[19],0.06%
same,inhibition,[20],1.92%
COc1cc(C=NNc2ncnc3c2cnn3Cc2ccccc2)ccc1O,inhibition,[1],28.4%
same,inhibition,[2],-1.32%
same,inhibition,[3],12.5%
same,inhibition,[4],2.7%
same,inhibition,[5],16.4%
same,inhibition,[6],31.2%
same,inhibition,[7],76.5%
same,inhibition,[8],-0.22%
same,inhibition,[9],4.66%
same,inhibition,[10],4.57%
same,inhibition,[11],-4.26%
same,inhibition,[12],-0.99%
same,inhibition,[13],16.4%
same,inhibition,[14],3.65%
same,inhibition,[15],31.7%
same,inhibition,[17],-2.22%
same,inhibition,[18],-1.7%
same,inhibition,[19],0.03%
same,inhibition,[20],-2.9%

# Reference: ChEMBL document CHEMBL1961873, “Compounds: GSK PKIS; Assays: Nanosyn kinase panel” (2012)
